Experimental data taken from PubChem BioAssay.
Active and inactive are the calls of the source. How the calls were made is not given here.

Target: Pantothenate synthetase (Mycobacterium tuberculosis (strain ATCC 25618 / H37Rv)) (UniProt P9WIL5)
Experiment: Coupled enzyme confirmation of inhibitors against recombinant Mtb PanC (AID 375);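 further: 0% = full reaction with vehicle and 100% = no enzyme background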
Details: coupled enzyme assay; at 10 µM, stronger effect = higher value

Pantothenate synthetase (Mycobacterium tuberculosis (strain ATCC 25618 / H37Rv)), sequence (P9WIL5 whole entry, looked up): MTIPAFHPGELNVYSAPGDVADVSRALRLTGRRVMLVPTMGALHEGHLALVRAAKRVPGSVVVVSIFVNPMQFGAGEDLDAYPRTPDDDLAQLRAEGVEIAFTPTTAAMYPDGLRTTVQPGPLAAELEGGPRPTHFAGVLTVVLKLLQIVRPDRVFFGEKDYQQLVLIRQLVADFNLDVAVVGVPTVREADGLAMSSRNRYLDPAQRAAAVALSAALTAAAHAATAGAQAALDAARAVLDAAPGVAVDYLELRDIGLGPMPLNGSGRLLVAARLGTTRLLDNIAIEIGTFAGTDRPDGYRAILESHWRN

Structure (SMILES) | inhibition
O=c1c2[nH]c3cccc(Cl)c3c2ncn1CCN1CCCCC1 | 6% (inactive)
COc1ccccc1C(=O)Nc1ccc(S(=O)(=O)N2CCOCC2)cc1 | 6% (inactive)
CC(=O)N(CCc1ccccc1C)Cc1cc2cc3c(cc2[nH]c1=O)OCO3 | 7% (inactive)
Nc1nc2n(n1)C(c1cccc(Br)c1)CC(c1ccccc1)N2 (configuration not stated) | 0% (inactive)
COc1ccc2cnn(-c3ccccc3)c(=O)c2c1OC | 6% (inactive)
COc1ccc(-c2cc(C(=O)N3CCN(Cc4ccccc4)CC3)no2)cc1OC | 3% (inactive)
CN(CCC#N)C(=O)COC(=O)c1ccc(Cl)c(S(N)(=O)=O)c1 | 0% (inactive)
O=C(CSc1nc2ccccc2o1)Nc1ccccc1 | 0% (inactive)
O=C(CN1CCN(c2nc(-c3ccccc3)cs2)CC1)Nc1ccc2c(c1)OCO2 | 4% (inactive)
CC1Cc2ccccc2N1C(=O)C12CCC(C)(C(=O)C1)C2(C)C (configuration not stated) | 3% (inactive)
CCOC(=O)N1CCC2(O)CCCCC2C1c1ccc(F)cc1 (configuration not stated) | 1% (inactive)
Cc1c(Br)c(C(F)(F)F)nn1CC(=O)NCCN1CCOCC1 | 0% (inactive)
COC(=O)[C@H](CCSC)NC(=O)Nc1cc(C)ccc1C | 0% (inactive)
O=C(Nc1ccc2c(c1)OCCO2)NC1CCCCC1 | 0% (inactive)
Cc1nc(N2CCN(c3ncccn3)CC2)c2oc3ccccc3c2n1 | 2% (inactive)
Cn1c(N2CCC(C(N)=O)CC2)nc2c1c(=O)n(Cc1ccc(Br)cc1)c(=O)n2C | 0% (inactive)
O=C1CCN(C(=O)c2ccccc2)C2CCCCC12 (configuration not stated) | 0% (inactive)
